Reference: PubChem BioAssay (EPA / NIEHS)
Results filed as inconclusive are left out. Active and inactive are the calls of the source. How the source made its calls, unless noted: active means hit-call score of the fitted dose curve at least 0.9, where 1 is the maximum; inactive means score below 0.9.

Experiments:
CD38, CD38 (gene 952) = experiment: BSK_SAg_CD38: BioMAP Diversity Plus: SAg Assay for CD38 Biomarker Activity (AID 2283087); conditions: primary human HUVEC with PBMC; actives raise or lower the signal
In short: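 Fluorescence ELISA of cell-surface CD38 served as the read-out, with either increase or decrease fitted against DMSO controls. Cells were a human umbilical vein endothelium plus PBMC co-culture under SEB/TSST-1 stimulation, measured 24 h after dosing.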

CD40, CD40 (gene 958) = experiment: BSK_SAg_CD40: BioMAP Diversity Plus: SAg Assay for CD40 Biomarker Activity (AID 2283088); conditions: primary human HUVEC with PBMC; actives raise or lower the signal
In short: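 HUVEC plus PBMC co-culture, superantigen-activated, with CD40 read by ELISA 24 h after dosing. Curves fitted in both directions against DMSO. Overt cytotoxicity checked by parallel SRB total-protein staining.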

CD69, CD69 (gene 969) = experiment: BSK_SAg_CD69: BioMAP Diversity Plus: SAg Assay for CD69 Biomarker Activity (AID 2283089); conditions: primary human HUVEC with PBMC; actives raise or lower the signal;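 on AC50: cell surface CD69 protein quantified by ELISA with fluorescence detection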
In short: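 Primary human vascular co-culture (umbilical vein endothelium with peripheral blood mononuclear cells) exposed to test chemical for 24 h. CD69 levels quantified by fluorescence ELISA; DMSO served as negative control for bidirectional fitting.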

[1] = read-out: Monocyte Chemoattractant Protein-1 (MCP1), CCL2 (gene 6347); experiment: BSK_SAg_MCP1: BioMAP Diversity Plus: SAg Assay for Monocyte Chemoattractant Protein-1 (MCP1) Biomarker Activity (AID 2283090); conditions: primary human HUVEC with PBMC; actives raise or lower the signal
In short: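 MCP-1 levels in the endothelial–PBMC SAg co-culture were quantified by ELISA at 24 h post-dosing; both increases and decreases versus DMSO scored. Cytotoxicity monitored by SRB total protein in parallel cultures.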

[2] = read-out: E-selectin (Homo sapiens) (UniProt P16581); experiment: BSK_SAg_Eselectin: BioMAP Diversity Plus: SAg Assay for Eselectin Biomarker Activity (AID 2283091); conditions: primary human HUVEC with PBMC; actives raise or lower the signal
In short: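 Human umbilical vein endothelial cells co-cultured with peripheral blood mononuclear cells, SAg system. E-selectin is measured by ELISA 24 h after dosing and fitted bidirectionally against DMSO. Cytotoxicity is checked by SRB staining of parallel cultures.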

[3] = read-out: Monokine induced gamma interferon (MIG), CXCL9 (gene 4283); experiment: BSK_SAg_MIG: BioMAP Diversity Plus: SAg Assay for Monokine induced gamma interferon (MIG) Biomarker Activity (AID 2283092); conditions: primary human HUVEC with PBMC; actives raise or lower the signal
In short: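 Endothelial cells and PBMC were co-cultured, exposed to test chemicals, and sampled 24 h later. MIG was measured by ELISA, and responses were fitted in both directions relative to DMSO.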

[4] = BSK_SAg_PBMCCytotoxicity: PBMC Cytotoxicity Assessment in the BioMAP Diversity Plus: SAg Assay (AID 2283093); conditions: primary human HUVEC with PBMC;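 further: PBMC viability measured as Alamar Blue reduction fluorescence at 546/580 nm; fitted both ways against DMSO so a hit may be loss or gain of signal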;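 on AC50: PBMC superantigen activated with SEB plus TSST-1 one hour after compound addition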
In short: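 HUVEC/PBMC co-culture; PBMC exposed to chemical 1 h before SEB and TSST-1 activation (20 ng/mL each), incubated 90 h, then Alamar Blue 6 h, fluorescence 546/580 nm. Bidirectional fit versus DMSO baseline.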

[5] = read-out: Interleukin-8 (IL8), CXCL8 (gene 3576); experiment: BSK_SAg_IL8: BioMAP Diversity Plus: SAg Assay for Interleukin-8 (IL8) Biomarker Activity (AID 2283094); conditions: primary human HUVEC with PBMC; actives raise or lower the signal
In short: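 In this co-culture of human umbilical vein endothelium with peripheral blood mononuclear cells, IL-8 is assayed by ELISA at 24 h. DMSO serves as baseline for bidirectional curve fitting.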

[6] = BSK_SAg_Proliferation: Cell Proliferation Assessment in the BioMAP Diversity Plus: SAg Assay (AID 2283095); conditions: primary human HUVEC with PBMC;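 further: relative cell number as total protein by SRB absorbance in sub-confluent culture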
In short: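 Readout is SRB-stained protein (560 nm) in a primary human HUVEC and PBMC co-culture; sub-confluent cultures are read at 96 h. Activity is fitted bidirectionally using DMSO as baseline.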

[7] = target: Cytochrome P450 2C19 (Homo sapiens) (UniProt P33261); experiment: NVS_ADME_hCYP2C19: NovaScreen (NVS) CYP450-related Enzyme Activity (ADME) Assay for human CYP2C19 (AID 2283113; active means hit-call score of the fitted dose curve at least 0.9, where 1 is the maximum;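 further: potency for inhibition seen as loss of fluorescent signal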)
In short: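 Cell-free recombinant human CYP2C19 from insect cells, fluorescent substrate; activity read by fluorescence intensity 1 h after dosing. Primary screen in duplicate at 10 uM; actives retested in concentration series. Signal loss versus acetonitrile negative control.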

[8] = target: human CYP1A2, CYP1A2 (gene 1544) (UniProt P05177); experiment: NVS_ADME_hCYP1A2: NovaScreen (NVS) CYP450-related Enzyme Activity (ADME) Assay for human CYP1A2 (AID 2283102; active means hit-call score of the fitted dose curve at least 0.9, where 1 is the maximum;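 further: potency for inhibition since loss of fluorescence marks reduced CYP1A2 activity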)
Chain of human CYP1A2, CYP1A2 (gene 1544) (P05177 whole entry, looked up): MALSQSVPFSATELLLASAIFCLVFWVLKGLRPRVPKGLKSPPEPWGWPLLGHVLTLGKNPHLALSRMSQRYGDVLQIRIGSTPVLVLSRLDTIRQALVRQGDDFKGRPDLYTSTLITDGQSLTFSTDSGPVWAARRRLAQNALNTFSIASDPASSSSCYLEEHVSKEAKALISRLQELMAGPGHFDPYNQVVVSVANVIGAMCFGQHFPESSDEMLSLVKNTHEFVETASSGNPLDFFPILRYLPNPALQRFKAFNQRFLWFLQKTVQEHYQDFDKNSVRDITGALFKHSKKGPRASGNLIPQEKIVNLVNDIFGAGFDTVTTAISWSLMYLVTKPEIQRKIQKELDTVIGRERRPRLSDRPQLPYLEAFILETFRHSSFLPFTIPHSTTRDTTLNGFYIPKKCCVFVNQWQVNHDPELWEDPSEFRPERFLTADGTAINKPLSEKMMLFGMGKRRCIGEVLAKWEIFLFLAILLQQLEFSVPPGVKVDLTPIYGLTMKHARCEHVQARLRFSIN
In short: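 Recombinant human CYP1A2 from insect cells, cell-free, fluorogenic substrate; read 0.5 h after dosing with loss of fluorescence signal indicating inhibition. Primary screen in duplicate at 10 uM, acetonitrile as negative control.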

[9] = BSK_SAg_SRB: Viability Assessment in the BioMAP Diversity Plus: SAg Assay (AID 2283096); conditions: primary human HUVEC with PBMC;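 further: cells read one day after compound addition; hits may be either gain or loss of signal compared with DMSO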
In short: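 Human umbilical vein endothelial cells co-cultured with PBMC, read 24 h after compound dosing. Total protein measured by sulforhodamine B staining (0.1% SRB after 10% TCA fixation, absorbance 560 nm); bidirectional fit versus DMSO baseline.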

[10] = target: human Acid Phosphatase 1 (ACP1), ACP1 (gene 52) (UniProt P24666); experiment: NVS_ENZ_hACP1: NovaScreen (NVS) Enzymatic Assay for human Acid Phosphatase 1 (ACP1) (AID 2283136; active means hit-call score of the fitted dose curve at least 0.9, where 1 is the maximum)
Chain of human Acid Phosphatase 1 (ACP1), ACP1 (gene 52) (P24666 whole entry, looked up): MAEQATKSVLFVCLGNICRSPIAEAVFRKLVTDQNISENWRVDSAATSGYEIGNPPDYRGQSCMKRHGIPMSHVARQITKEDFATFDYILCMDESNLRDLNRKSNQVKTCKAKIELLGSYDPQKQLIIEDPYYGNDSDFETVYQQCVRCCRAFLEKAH
In short: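 Recombinant enzyme expressed in Sf9 cells, tested cell-free; activity read by fluorescence with electrophoretic mobility shift separation of substrate and product, 1.5 h after dosing. Primary screen in duplicate at 25 uM, actives then run in concentration series; loss of signal versus DMSO.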

[11] = target: human CYP2C9, CYP2C9 (gene 1559) (UniProt P11712); experiment: NVS_ADME_hCYP2C9: NovaScreen (NVS) CYP450-related Enzyme Activity (ADME) Assay for human CYP2C9 (AID 2283108; active means hit-call score of the fitted dose curve at least 0.9, where 1 is the maximum)
Chain of human CYP2C9, CYP2C9 (gene 1559) (P11712 whole entry, looked up): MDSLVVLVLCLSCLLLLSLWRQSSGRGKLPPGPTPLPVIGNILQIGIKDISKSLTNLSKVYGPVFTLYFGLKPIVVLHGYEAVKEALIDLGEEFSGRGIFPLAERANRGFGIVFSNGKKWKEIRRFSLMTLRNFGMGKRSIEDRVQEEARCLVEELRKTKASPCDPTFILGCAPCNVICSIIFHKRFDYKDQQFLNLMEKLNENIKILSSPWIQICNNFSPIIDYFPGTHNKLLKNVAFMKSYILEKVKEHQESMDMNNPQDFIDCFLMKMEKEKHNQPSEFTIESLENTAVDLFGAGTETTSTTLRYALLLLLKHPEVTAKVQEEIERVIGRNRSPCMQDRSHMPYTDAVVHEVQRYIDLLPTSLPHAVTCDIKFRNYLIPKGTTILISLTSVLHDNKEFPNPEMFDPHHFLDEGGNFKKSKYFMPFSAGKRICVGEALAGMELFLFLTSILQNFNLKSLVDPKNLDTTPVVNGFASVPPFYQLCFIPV
In short: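 Recombinant human CYP2C9 expressed in SF9 cells, fluorogenic substrate, fluorescence read 0.75 h after dosing. Chemicals first run in duplicate at 10 uM, with actives followed in concentration series; loss of signal versus acetonitrile baseline.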

[12] = target: Cytochrome P450 3A4 (Homo sapiens) (UniProt P08684); experiment: NVS_ADME_hCYP3A4: NovaScreen (NVS) CYP450-related Enzyme Activity (ADME) Assay for human CYP3A4 (AID 2283110; active means hit-call score of the fitted dose curve at least 0.9, where 1 is the maximum)
Chain of Cytochrome P450 3A4 (Homo sapiens) (P08684 whole entry, looked up): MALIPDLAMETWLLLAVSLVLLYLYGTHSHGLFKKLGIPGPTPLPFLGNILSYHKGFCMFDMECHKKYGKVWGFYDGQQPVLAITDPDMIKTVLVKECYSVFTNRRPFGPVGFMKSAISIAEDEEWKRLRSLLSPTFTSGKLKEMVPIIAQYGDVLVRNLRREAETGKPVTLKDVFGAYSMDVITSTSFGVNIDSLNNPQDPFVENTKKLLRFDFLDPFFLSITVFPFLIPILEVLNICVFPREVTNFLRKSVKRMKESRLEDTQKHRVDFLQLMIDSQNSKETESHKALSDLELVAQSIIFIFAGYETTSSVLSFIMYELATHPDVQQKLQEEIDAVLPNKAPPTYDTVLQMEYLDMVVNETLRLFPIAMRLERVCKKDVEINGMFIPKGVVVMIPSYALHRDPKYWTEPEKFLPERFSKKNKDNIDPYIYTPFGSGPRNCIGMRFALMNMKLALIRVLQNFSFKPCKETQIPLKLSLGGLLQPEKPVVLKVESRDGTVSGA
In short: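 Cell-free recombinant enzyme expressed in insect cells; fluorescent substrate turnover read after 0.33 h, acetonitrile as negative control. Primary screen in duplicate at 10 uM, actives then tested in concentration series.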

[13] = target: human CYP19A1, CYP19A1 (gene 1588) (UniProt P11511); experiment: NVS_ADME_hCYP19A1: NovaScreen (NVS) CYP450-related Enzyme Activity (ADME) Assay for human CYP19A1 (AID 2283098; active means hit-call score of the fitted dose curve at least 0.9, where 1 is the maximum;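 further: potency for inhibitors seen as loss of fluorescent enzyme signal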)
Chain of human CYP19A1, CYP19A1 (gene 1588) (P11511 whole entry, looked up): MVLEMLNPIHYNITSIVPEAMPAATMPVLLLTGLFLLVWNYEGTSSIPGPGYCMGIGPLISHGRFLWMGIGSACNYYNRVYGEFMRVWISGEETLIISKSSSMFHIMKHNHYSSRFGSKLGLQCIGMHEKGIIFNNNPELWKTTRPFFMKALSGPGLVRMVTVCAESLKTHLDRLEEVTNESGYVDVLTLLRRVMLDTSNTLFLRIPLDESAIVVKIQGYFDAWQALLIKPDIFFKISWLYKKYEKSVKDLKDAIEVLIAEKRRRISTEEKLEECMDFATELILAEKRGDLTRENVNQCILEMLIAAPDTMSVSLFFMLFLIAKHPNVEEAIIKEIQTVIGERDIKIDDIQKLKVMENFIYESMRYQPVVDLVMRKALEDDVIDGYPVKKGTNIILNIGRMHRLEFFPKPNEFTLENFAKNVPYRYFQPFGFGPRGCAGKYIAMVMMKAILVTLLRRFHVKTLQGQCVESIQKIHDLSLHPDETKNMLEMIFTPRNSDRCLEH
In short: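 Recombinant enzyme in a cell-free format, read 0.5 h after dosing by fluorescence from a fluorogenic substrate. Loss of signal was fitted against acetonitrile as baseline. Primary screen in duplicate at 10 uM, actives then tested in concentration series.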

Measured: AC50

Chain of E-selectin (Homo sapiens) (P16581 whole entry, looked up): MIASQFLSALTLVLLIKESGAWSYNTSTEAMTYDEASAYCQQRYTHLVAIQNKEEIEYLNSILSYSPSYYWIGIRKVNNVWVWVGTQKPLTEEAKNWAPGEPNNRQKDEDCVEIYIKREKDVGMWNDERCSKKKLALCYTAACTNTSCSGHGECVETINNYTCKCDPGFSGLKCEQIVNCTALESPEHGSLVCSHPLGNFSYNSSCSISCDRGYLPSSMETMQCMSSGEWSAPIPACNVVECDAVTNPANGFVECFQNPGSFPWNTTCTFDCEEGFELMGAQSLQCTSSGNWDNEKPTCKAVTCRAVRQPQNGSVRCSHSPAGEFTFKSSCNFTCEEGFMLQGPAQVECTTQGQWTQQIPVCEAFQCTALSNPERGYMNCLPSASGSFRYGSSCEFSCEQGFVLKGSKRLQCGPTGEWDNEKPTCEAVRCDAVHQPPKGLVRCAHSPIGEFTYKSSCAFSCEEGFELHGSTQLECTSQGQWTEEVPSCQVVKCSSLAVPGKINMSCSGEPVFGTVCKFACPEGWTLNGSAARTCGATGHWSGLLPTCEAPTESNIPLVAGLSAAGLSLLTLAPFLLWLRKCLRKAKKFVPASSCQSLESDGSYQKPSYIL

COc1ccc(-n2nc(C(F)F)cc2-c2ccc(S(C)=O)cc2)cc1 (centres undefined)
active: CD69, CD69 (gene 969) 2.28 µM | [1] 1.13 µM | [2] 1.21 µM | [5] 2.09 µM | [7] 0.967 µM
inactive: CD38, CD38 (gene 952) | CD40, CD40 (gene 958) | [3] | [4] | [6]

COC(=O)c1c(Cl)c(Cl)c(C(=O)OC)c(Cl)c1Cl
active: CD40, CD40 (gene 958) 20 µM | [8] 8.47 µM
inactive: CD38, CD38 (gene 952) | CD69, CD69 (gene 969) | [1] | [2] | [3] | [4] | [5] | [6]

COCCOCCOCCOC
inactive: CD38, CD38 (gene 952) | CD40, CD40 (gene 958) | CD69, CD69 (gene 969) | [1] | [2] | [3] | [4] | [5] | [6] | [9]

COC(=O)c1ccccc1O
inactive: CD38, CD38 (gene 952) | CD40, CD40 (gene 958) | CD69, CD69 (gene 969) | [1] | [2] | [3] | [4] | [5] | [6] | [9]

O=C(O)c1cc(N=Nc2ccc(S(=O)(=O)Nc3ccccn3)cc2)ccc1O
inactive: CD38, CD38 (gene 952) | CD40, CD40 (gene 958) | CD69, CD69 (gene 969) | [1] | [2] | [3] | [4] | [5] | [6] | [10]

Oc1ccc2c(c1)-c1ccccc1C2
inactive: CD38, CD38 (gene 952) | CD69, CD69 (gene 969) | [1] | [2] | [3] | [4] | [5] | [6] | [12]
active: CD40, CD40 (gene 958) 24.8 µM | [9] 20 µM | [8] 0.691 µM | [11] 3.72 µM | [7] 5.99 µM

Nc1cccc(N)c1
inactive: CD38, CD38 (gene 952) | CD40, CD40 (gene 958) | CD69, CD69 (gene 969) | [1] | [2] | [3] | [4] | [5] | [6] | [9]

CN(C)c1ccc(N=NS(=O)(=O)O)cc1
inactive: CD38, CD38 (gene 952) | CD40, CD40 (gene 958) | CD69, CD69 (gene 969) | [1] | [2] | [3] | [4] | [5]
active: [6] 19 µM | [13] 12 µM

On1ccccc1=S
active: CD38, CD38 (gene 952) 12.2 µM | CD40, CD40 (gene 958) 27.8 µM | CD69, CD69 (gene 969) 12.2 µM | [1] 13 µM | [2] 8.16 µM | [3] 19.8 µM | [4] 18.2 µM | [6] 6.94 µM | [7] 5.15 µM
inactive: [5]
